The nature of test [1]: qHTS assay to identify small molecule agonists of the vitamin D receptor (VDR) signaling pathway - cell viability counter screen (AID 743224). Note: series mostly up to about 63 µM; nearly all actives have a fitted effect of over 50% in size. The procedure, abridged: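 VDR-bla cells were preincubated 4 h at 37C/5% CO2, then exposed to compounds for 16 h. After the 2 h room-temperature bla FRET read, CellTiter-Glo was added to the same wells and luminescence read after 30 min.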
(In general: In qHTS, concentration-response curves come from the screen itself.)

Test [2] is described as follows: qHTS assay to identify small molecule antagonists of the vitamin D receptor (VDR) signaling pathway - cell viability counter screen (AID 743225). Note: nearly all actives have a fitted effect of over 50% in size. The essentials:
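Compounds were pinned onto VDR-bla HEK 293T cells together with 1-alpha,25-dihydroxyvitamin D3 at 3 nM final. After 16 h at 37C and 5% CO2 plus the reporter readout, cell viability was measured by CellTiter-Glo luminescence (30 min, room temperature).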

Test [3] is described as follows: qHTS assay to identify small molecule agonists of the endoplasmic reticulum stress response signaling pathway (AID 1159516; active = well fitted activation curve with a large enough effect in the signal ratio in the repeat runs, not every such curve was filed as active; the % refers to the signal ratio). The essentials:
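CellSensor ESRE-bla HeLa cells, carrying a beta-lactamase reporter driven by the ER stress response element, were plated overnight and exposed to compounds for 5 hr at 37 C. Reporter activity was read as FRET substrate fluorescence after 2 hr at room temperature.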

Test [4] can be described thus: qHTS assay to identify small molecule agonists of the endoplasmic reticulum stress response signaling pathway - cell viability counter screen (AID 1159517; calls by dose curve; note: series mostly up to about 61 µM; nearly all actives have a fitted effect of over 50% in size). The procedure, abridged:
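CellTiter-Glo was added to wells already read for beta-lactamase FRET, and luminescence was recorded 30 min later. Cells: ESRE-bla HeLa, 1,500 per well, compound exposure 5 hr at 37 C.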

Test [5] in a line: qHTS assay to identify small molecule antagonists of the retinoid-related orphan receptor gamma (ROR-gamma) signaling pathway - cell viability counter screen (AID 1159520). Note: nearly all actives have a fitted effect of over 50% in size. The essentials: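 Tet-on ROR gamma CHO cells (1,000/well) were plated 4 hr, given compounds in DMSO for 2 hr at 37 C, then induced with 1 uM final doxycycline for 16 hr. Viability was read as ATP by CellTiter-Glo luminescence after 30 min.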

The target of test [6] is Nuclear receptor ROR-gamma (Homo sapiens) (UniProt P51449). The experiment in a line: qHTS assay to identify small molecule antagonists of the retinoid-related orphan receptor gamma (ROR-gamma) signaling pathway (AID 1159521). The essentials:
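Test compounds were applied to Tet-on RORγ CHO cells 2 h ahead of doxycycline hyclate (1 uM final). Luciferase reporter activity was quantified by luminescence after 16 h at 37 C and 5% CO2.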

Test [7] in a line: qHTS assay to identify small molecule agonists of the AP-1 signaling pathway - cell viability counter screen (AID 1159525; calls by dose curve; note: nearly all actives have a fitted effect of over 55% in size). The procedure, abridged: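 ME-180 AP-1-bla, 2500 cells/well, Opti-MEM + 0.5% dialyzed FBS; overnight 37 °C; cpd 15-pt titration, 5 h 37 °C; CellTiter-Glo 30 min RT; luminescence read; normalised to TOAB and DMSO controls.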
Test [8] can be described thus: qHTS assay to identify small molecule agonists of the AP-1 signaling pathway (AID 1159526; calls by dose curve).
Test [9] concerns the target Retinoic acid receptor RXR-alpha (Homo sapiens) (UniProt P19793). In words: qHTS assay to identify small molecule agonists of the RXR signaling pathway (AID 1159527; calls by dose curve; note: nearly all actives have a fitted effect of over 35% in size). The essentials:
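Using 9-cis retinoic acid as the reference agonist, chemicals were tested in HEK 293T cells […] for 16 hr; substrate loading lasted 2 hr at room temperature.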

The nature of test [10]: qHTS assay to identify small molecule agonists of the RXR signaling pathway - cell viability counter screen (AID 1159529). The procedure, abridged:
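Compounds dissolved in DMSO were pinned onto HEK 293T cells carrying a beta-lactamase reporter under RXR-alpha control and incubated 16 hr. Cytotoxicity was then quantified by CellTiter-Glo luminescence.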

Test [11] is described as follows: qHTS assay to identify small molecule antagonists of the retinoid acid receptor (RAR) signaling pathway - cell viability counter screen (AID 1159551). Note: nearly all actives have a fitted effect of over 35% in size. The essentials:
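C3RL4 cells were seeded overnight at 37 C, then treated with compounds plus 1 uM (final) retinol for 6 h at 37 C. Viability was read as ATP by CellTiter-Glo luminescence after 30 min at room temperature.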

Test [12] in a line: qHTS assay to identify small molecule antagonists of the retinoic acid receptor (RAR) signaling pathway (AID 1159552; note: nearly all actives have a fitted effect of over 50% in size; note: potency is the fitted concentration of half-maximal effect). The essentials: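 Test chemicals and DMSO controls were pin-transferred onto C3RL4 cells a day after seeding; retinol (1 uM final) followed at once. Luminescent reporter output was quantified after 6 hr of co-incubation and 30 min with detection reagent.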
Test [13] is described as follows: qHTS assay to identify small molecule agonists of the retinoic acid receptor (RAR) signaling pathway (AID 1159553). Note: potency is the fitted concentration of half-maximal effect. The procedure, abridged:
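C3RL4 cells carrying a RARE luciferase reporter were plated overnight at 37 C, then exposed to compounds in DMSO for 6 hr at 37 C and 5% CO2. Luminescence was read 30 min after luciferase reagent addition at room temperature.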

The structures appear in SMILES notation. Results filed as inconclusive are left out. Active and inactive are the calls of the source. Unless noted, calls come from the whole dose curve; as a rule, active = well fitted curve in the direction sought with a large enough effect in the repeat runs; inconclusive = weak or mixed curves; inactive = no such curve, though single readings can be large; an effect the other way counts as inactive or inconclusive.

Sequence of Retinoic acid receptor RXR-alpha (Homo sapiens) (P19793 whole entry, looked up): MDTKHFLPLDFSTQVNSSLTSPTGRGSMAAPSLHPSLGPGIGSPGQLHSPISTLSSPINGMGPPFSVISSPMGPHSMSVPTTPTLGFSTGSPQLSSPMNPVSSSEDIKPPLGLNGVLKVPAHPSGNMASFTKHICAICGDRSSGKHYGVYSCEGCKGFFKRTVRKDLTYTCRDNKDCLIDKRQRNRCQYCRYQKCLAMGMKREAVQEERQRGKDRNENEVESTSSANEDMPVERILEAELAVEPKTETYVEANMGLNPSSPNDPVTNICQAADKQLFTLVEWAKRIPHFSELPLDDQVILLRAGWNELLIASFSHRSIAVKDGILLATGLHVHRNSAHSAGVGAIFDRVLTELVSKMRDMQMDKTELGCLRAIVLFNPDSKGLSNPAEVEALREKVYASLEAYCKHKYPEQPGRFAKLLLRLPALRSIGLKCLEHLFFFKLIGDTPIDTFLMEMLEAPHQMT

For the molecule `CCC(C)(CN(C)C)OC(=O)c1ccccc1` (stereo unspecified), the result in test [1], in test [2], in [3], in test [4], in test [5] and in [7] was inactive. Also, the molecule was called inactive in [8] and in [11]. Besides, the Potency entry in test [6], in test [9], in test [10], in test [12] and in test [13] was “inactive” throughout.

As for `C=CCCCCCCCCC(=O)OCC`, the molecule was called inactive in test [1], in test [2], in test [4], in [5], in test [7] and in test [8]. Further, the result in [11] was inactive. Moreover, the Potency entry in test [6], in test [9] and in test [10] was “inactive” each time.

As for `C=COCC1CCC(COC=C)CC1` (stereo unspecified), the molecule was classed as inactive in [1], in test [2], in [3], in test [7], in [8] and in [11]. Besides, the Potency entry in test [6], in test [9] and in test [10] was “inactive” in each case.

On to `O=C(O)CCSCCC(=O)O`, for which the molecule was called inactive in [1], in test [2], in test [3], in test [7], in test [8] and in test [11]. In addition, the Potency result in test [6], in [9] and in test [10] was “inactive” throughout.

Take `COC(=O)C1=C(C)NC(C)=C(C(=O)OC(C)C)C1c1cccc2nonc12` (stereo unspecified): the result in [1], in [2], in [3], in test [4], in test [5] and in test [7] was inactive. The result in test [8] and in test [11] was inactive. Further, the Potency result in [6], in test [9], in test [10] and in test [13] was “inactive” each time. Further, the Potency in [12] is 21.1 µM (active).

Turning to `CCCCCCCCN1CCCC1=O`, the outcome in [1], in test [2], in [3], in test [4], in [5] and in test [7] was inactive. For the same molecule, the result in test [8] and in test [11] was inactive. The Potency entry in [6], in [9], in test [10] and in test [12] was “inactive” in each case.

On to `CC(C)COC(=O)c1ccc(N)cc1`, for which the result in test [1], in test [2], in test [3], in [4], in test [5] and in [7] was inactive. For the same molecule, the call in [8] and in test [11] was inactive. In addition, the Potency result in test [6], in [9], in [10] and in test [12] was “inactive” throughout. The Potency in [13] was 18.8 µM (active).

For the molecule `CCCCCCC#CC(=O)OC`, the outcome in test [1], in test [2], in test [3], in test [4], in test [5] and in [8] was inactive. Moreover, in [11], the molecule was called inactive. Moreover, the Potency entry in [6], in test [9] and in [10] was “inactive” throughout.

For the molecule `CO[Si](C)(OC)c1ccccc1`, the call in test [1], in [2], in test [3], in test [4], in test [5] and in test [7] was inactive. Moreover, the outcome in [8] and in [11] was inactive. Also, the Potency entry in test [6], in test [9] and in test [10] was “inactive” throughout.

For `c1ccc(CCc2ccccc2)cc1`, the molecule was classed as inactive in test [1], in test [2], in test [3], in [4], in test [5] and in test [7]. Besides, the outcome in [8] and in [11] was inactive. The Potency entry in [6], in test [9], in [10], in [12] and in test [13] was “inactive” in each case.

Turning to `O=Cc1cccc(Br)c1`, the molecule was called inactive in test [1], in test [2], in test [3], in [4], in test [5] and in test [7]. For the same molecule, the molecule was classed as inactive in test [8] and in [11]. In addition, the Potency result in test [6], in test [9], in [10] and in [12] was “inactive” throughout.

For `CCCC(C)C(=O)OCC` (stereo unspecified), the call in test [1], in [3], in [4], in test [7], in test [8] and in [11] was inactive. For the same molecule, the Potency entry in [6], in test [9], in [10] and in [12] was “inactive” throughout.

For `c1ccc(Cc2ccccc2)cc1`, the outcome in [1], in test [2], in test [3], in test [5], in [7] and in test [8] was inactive. For the same molecule, the outcome in test [11] was inactive. In addition, the Potency result in [6], in [9] and in [10] was “inactive” each time.

Consider `CCCCCCC1CCC(=O)O1` (stereo unspecified), for which the result in test [1], in [3], in [4], in test [5], in test [7] and in test [8] was inactive. The result in [11] was inactive. In addition, the Potency entry in test [6], in test [9], in test [10] and in test [12] was “inactive” throughout.

Take `O=C(CO)[C@@H](O)[C@H](O)[C@H](O)CO`: the result in [1], in test [2], in test [3], in test [4], in test [5] and in test [7] was inactive. Moreover, the outcome in [8] and in test [11] was inactive. Besides, the Potency result in test [6], in test [9] and in test [10] was “inactive” in each case.

Take `CCC1C(=O)OCC1Cc1cncn1C` (stereo unspecified): the call in [1], in [2], in test [3], in test [4], in [5] and in [7] was inactive. Moreover, the molecule was classed as inactive in test [8] and in test [11]. Moreover, the Potency entry in test [6], in test [9], in test [10], in [12] and in test [13] was “inactive” in each case.

Regarding `CO[C@@]1(NC(=O)CSC[C@@H](N)C(=O)O)C(=O)N2C(C(=O)O)=C(CSc3nnnn3C)CS[C@@H]21`, the molecule was called inactive in test [1], in [2], in [3], in test [4], in test [5] and in test [7]. Further, the molecule was called inactive in [8] and in [11]. Also, the Potency result in test [6], in [9] and in [10] was “inactive” in each case.

Source of the values: PubChem BioAssay (Tox21).
